# Hits are enriched below; roughly 3.3% of the tested compounds scored in any of these assays.
# Fh CTSL1 inh – counter-screen for PFM18AAP inhibitors: inhibitors of F. hepatica cathepsin L1 | recombinant F. hepatica cathepsin L1, Z-Leu-Arg-MCA fluorescence | inhibition, % at 5.96 µM | actives 0.49% (n = 300,000) | AID 1906;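 active means inhibition above the mean of all tested compounds plus 3 SD, set per screening campaign, cut at about 17% in these data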;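 further: 0% = plate median of test compound wells and 100% = 1 µM Z-Phe-Ala-diazomethylketone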
# TPT1 inh – C. albicans TPT1 enzyme inhibition; recombinant caTPT1, FP RNA substrate dephosphorylation; inhibition, % at 5 µM; actives 0.81% (n = 300,000); AID 1962;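 active means inhibition above the mean of all tested compounds plus 3 SD, set per screening campaign, cut at about 24% in these data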;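 further: plate controls were DMSO alone for no effect and ferristatin control at 100 nM for full effect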
# NRP1-CendR mod – alters CendR peptide binding to human NRP-1; FAM-RPARPAR peptide binding to NRP-1, fluorescence polarization; actives 0.85% (n = 360,000); O14786; inhibition, % at 25 µM;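 active means inhibition or corrected inhibition above about 18%, plus a signal ratio from 0.5 to 1.5, limit read from the data, passing the limit was not always enough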
# Rpn11 inh – Rpn11 (human) deubiquitinase inhibition; actives 0.59% (n = 360,000); O00487; human 26S proteasome, Ub4-pepOG fluorescence polarization; 20S core pre-blocked with epoxomicin; AID 588493; inhibition, % at 20 µM;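 active means inhibition at 20 µM, scaled to each plate's controls, above about 33%, limit read from the data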
# Target sequence (O00487 whole entry, looked up): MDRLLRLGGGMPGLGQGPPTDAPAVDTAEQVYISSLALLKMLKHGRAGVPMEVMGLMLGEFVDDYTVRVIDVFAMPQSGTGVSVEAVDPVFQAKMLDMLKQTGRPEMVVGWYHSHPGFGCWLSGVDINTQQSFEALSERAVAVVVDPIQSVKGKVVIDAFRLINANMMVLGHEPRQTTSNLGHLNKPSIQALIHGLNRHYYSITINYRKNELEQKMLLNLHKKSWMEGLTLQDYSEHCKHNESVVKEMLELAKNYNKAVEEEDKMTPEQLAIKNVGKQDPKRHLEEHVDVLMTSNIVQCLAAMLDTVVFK
# PHOSPHO1 block – inhibitors of human PHOSPHO1 phosphatase | inhibition, % at 13.3 µM | recombinant PHOSPHO1, absorbance phosphatase assay | actives 1.1% (n = 290,000) | AID 1565; in the data active means inhibition above about 60%
# Target sequence (Q8TCT1 whole entry, looked up): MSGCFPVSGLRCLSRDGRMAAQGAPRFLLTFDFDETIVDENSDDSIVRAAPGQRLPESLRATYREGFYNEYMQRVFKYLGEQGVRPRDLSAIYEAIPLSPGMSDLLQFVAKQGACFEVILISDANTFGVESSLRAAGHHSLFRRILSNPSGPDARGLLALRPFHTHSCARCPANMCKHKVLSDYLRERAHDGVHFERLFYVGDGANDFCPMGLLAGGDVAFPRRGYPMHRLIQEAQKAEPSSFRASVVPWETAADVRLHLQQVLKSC
# HNF4A DNA FP – change in binding of human HNF4 alpha to DNA | P41235 | HNF4a-FITC DNA binding, fluorescence polarization, 1 h | activity change, % at 10 µM | actives 0.3% (n = 360,000) | AID 1224865; in the data active means activity change above about 30%, passing the limit was not always enough
# An asterisk follows results filed as active; nt = not tested or not shown.
SMILES,Fh CTSL1 inh,TPT1 inh,NRP1-CendR mod,Rpn11 inh,PHOSPHO1 block,HNF4A DNA FP
O=c1ccn(CCc2c[nH]c3ccccc23)c2c1CCCC2,2,-1,1,-2,-96,1
CSc1ccc(OC2(C)CCN(Cc3ccc4c(c3)OCCO4)C2)cc1 (centres undefined),nt,nt,0,0,nt,1
Cc1cc(SCc2ccc(Cl)c(Cl)c2)nc(=O)[nH]1,0,2,2,5,36,2
NC(=S)N1N=C(c2ccccc2)CC1=O,nt,nt,10,6,nt,-3
OCC[C@@H]1C[C@H](O)[C@@H](O)[C@@]2(CCCO2)O1,-2,-1,24*,-5,nt,0
CCOc1cc(/C=C2\CN(CC)C/C(=C\c3ccc(O)c(OCC)c3)C2=O)ccc1O,3,4,3,8,14,2
C[C@H]1CCC[C@@]2(O[C@@H](CCO)C[C@@H](O)[C@@H]2O)O1,1,-3,25*,-1,22,2
Cc1oc(-c2ccc(Cl)cc2)cc1-c1nn2c(-c3ccco3)nnc2s1,nt,nt,nt,nt,92*,nt
O=C(CSc1nccn1-c1cccc(Cl)c1)Nc1ccc2c(c1)OCCO2,-6,4,7,3,74*,-3
Cc1ccc(O)c(NS(=O)(=O)c2cccc3nsnc23)c1,-2,-3,-1,-11,29,79*
CCN(CC(=O)Nc1cccc(C#N)c1)CC(=O)Nc1cccc(OC)c1,0,2,-4,2,63*,0
COc1ccc(N2C(=O)C3C4C=CC(C5CC45)C3C2=O)c([N+](=O)[O-])c1 (centres undefined),5,1,33*,2,28,-3
N/C(=N\OC(=O)C1CCCCC1)c1cccnc1,1,2,-3,-2,19,-1
C[C@@]1([C@@H](NC(=O)c2cccs2)c2ccc(-c3ccccc3)cc2)C[C@H]1C1CCCCC1,0,-1,-12,4,30,0
Cc1noc(/C=C/Nc2ccc(F)cc2F)c1[N+](=O)[O-],4,4,23,-21,20,0
CC(C)(C)SCCNC(=O)Nc1ccccc1,-3,-3,7,1,6,2
CCOC(=O)c1ccc(-c2ccc(/C=N/NC(=O)CN(c3cccc(C)c3)S(C)(=O)=O)o2)cc1,-1,-2,-19,14,1,3
CC1CCC(NC(=O)C2CCN(S(=O)(=O)c3ccc4nc5c(c(C(=O)O)c4c3)CC(C)CC5)CC2)CC1 (centres undefined),19*,-2,-12,11,39,4
O=C(c1cc(=O)[nH]c2ccccc12)N1CCN(Cc2ccc3c(c2)OCO3)CC1,nt,nt,-10,-5,nt,2
CC1(C)CCC(=O)N2CC[C@H]3C[C@H](OC(=O)Nc4ccc5c(c4)OCO5)C[C@@H]1[C@H]32,2,-1,20*,-3,-19,-7
COCCNC(=O)CCC1CCN(Cc2ccc(-c3ccccc3)cc2)CC1,-2,-1,5,2,24,2
CCOC(=O)Nc1ccc(OC)cc1S(=O)(=O)N1CCCCC1,-9,5,-30,0,-7,-1
Cc1ccc(CCNC(=O)C2CCCN(c3ncnc4c3nc3n4CCCCC3)C2)cc1 (centres undefined),-1,1,4,-3,80*,4
CCOC(=O)c1c(N)nn(C(=O)CC)c1-c1ccccc1,-4,-6,6,-6,-1,0
CC(=O)N1CCC2(CC1)C/C(=N\NC(=S)Nc1ccc(C)cc1)c1cc(O)ccc1O2,-2,-6,8,6,5,5
SMILES,Fh CTSL1 inh,TPT1 inh,NRP1-CendR mod,Rpn11 inh,PHOSPHO1 block,HNF4A DNA FP
COc1cccc(-c2nc3nc(C)cc(C)n3c2Nc2c(C)cccc2C)c1,nt,nt,-133,nt,nt,53*
CC1(c2ccc(OC(F)F)cc2)NC(=O)N(CC(=O)Nc2ccc(F)cc2)C1=O (centres undefined),1,1,-4,-6,15,1
N#Cc1c(-c2ccccc2Cl)cc(C2CC2)nc1N,4,-2,6,-3,84*,0
COc1ccc(-c2cc(C(F)(F)F)nc(SCC(=O)Nc3cc(C)on3)n2)cc1OC,2,0,39*,4,-5,0
Cc1[nH]c2ccccc2c1Cc1n[nH]c(=S)o1,-2,-5,-10,3,90*,-1
Cc1oc(=O)c(NC(=O)c2ccc(Cl)cc2)cc1C(=O)c1ccccc1,19*,-5,6,3,37,2
CCC1=C(OC(=O)N(CC)CC)N2C(=O)OC(=NCC(=O)OC)[C@]2(C)[C@H]2C1=CC[C@H]1C(=O)N(CC(=O)OC)C(=O)[C@H]12,-3,-1,24*,-9,35,-1
Cn1cc([N+](=O)[O-])c(C(=O)NCC(=O)O)n1,-5,0,11,0,48,1
Nc1ncnc2c1ncn2C1OC(CO)C2OC21 (centres undefined),nt,nt,24*,-3,nt,4
O=C(CN1CCN(Cc2ccccc2)CC1)Nc1ccc(Cl)cc1,7,0,6,-2,27,1
Nc1c(C(=O)NCc2ccco2)c2nc3ccccc3nc2n1CCc1ccccc1F,2,14,-18,33,14,7
Cc1ccc(NCCN(C)C)c2c(=O)c3cc(O)ccc3sc12,nt,nt,-74,37,nt,52*
O=C(O)c1ccc(N/N=C/c2ccc(OC(=O)c3cccc(Cl)c3)cc2)cc1,18*,-4,-1,-8,15,3
O=C1CC[C@@H](OCc2ccccc2)CCN1CC[C@H](Sc1ccccc1)c1ccccc1,3,-1,29*,-2,-7,-3
C[C@H]1CN([C@@H](C)CO)C(=O)Cc2cc(NC(=O)CCC(F)(F)F)ccc2O[C@H]1CN(C)CC1CC1,nt,nt,9,2,nt,-2
COc1cc(C(N)=O)cc(Br)c1OC,-1,-5,25*,1,24,-1
CCCC1=C(C(=O)OCC)C(c2cc(Cl)cc(OC)c2OCc2ccccc2)NC(=O)N1 (centres undefined),5,-2,-1,-5,16,-2
Cc1ccnc(NC(c2cccnc2)c2ccc3cccnc3c2O)c1 (centres undefined),-1,-4,-2,28,-122,-4
COc1ccc2[nH]cc(C(=O)CN3CC(C)CC(C)C3)c2c1 (centres undefined),-2,-4,-7,0,-6,1
N#Cc1c(-c2ccc(F)cc2)cc(-c2cccnc2)nc1N,1,6,-11,12,4,4
Cc1c(C(=O)NN2CCOCC2)cccc1[N+](=O)[O-],0,1,5,1,nt,13
COC(=O)c1ccc(N/N=C/c2cc([N+](=O)[O-])cc(OC)c2O)cc1,5,4,-9,25,24,-1
COc1cc2c(c(OC)c1OC)C(=O)C(=Cc1ccccc1)O2,nt,nt,26*,-3,nt,4
Cc1cc(NC2=CC(=O)C(=O)c3ccccc32)no1,nt,nt,28*,-3,nt,0
COc1cc2[nH]c(=O)n(Cc3ccccc3Cl)c(=O)c2cc1OC,-1,5,-5,-6,-29,0

# Screening results from PubChem BioAssay.
